Potency and outcome data for 20 molecules are collected here from PubChem BioAssay (Tox21).

Test [1] can be described thus: qHTS assay to identify aromatase inhibitors - cell viability counter screen (AID 743084).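 Further: cells stimulated with testosterone during compound exposure; nearly all actives have a fitted effect of over 55% in size.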 Further: potency means the concentration at half of the fitted maximal effect.
Test [2] has as its target Aryl hydrocarbon receptor (Homo sapiens) (UniProt P35869). As to the kind of experiment: qHTS assay to identify small molecule that activate the aryl hydrocarbon receptor (AhR) signaling pathway (AID 743085). Further: nearly all actives have a fitted effect of over 15% in size. Further: potency means the concentration at half of the fitted maximal effect.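 On activation: HG2L7.5c1 human HepG2 liver cells with stably integrated DRE-driven firefly reporter; series mostly up to about 70 µM.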 The method in brief: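 Compounds were tested in HepG2 hepatocellular carcinoma cells harbouring a stably integrated luciferase gene under control of 20 DREs. Increased reporter signal after 24 h treatment at 37C was taken as AhR activation.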

A short description of test [3]: qHTS assay to identify small molecule that activate the aryl hydrocarbon receptor (AhR) signaling pathway - cell viability counter screen (AID 743086). Further: nearly all actives have a fitted effect of over 45% in size. Further: potency means the concentration at half of the fitted maximal effect. A digest of the protocol: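 HepG2-AhR-luc (HG2L7.5c1) cells, 4000/well, were preincubated 5 h at 37C, exposed to compound in qHTS format for 24 hr at 37C, then given CellTiter-Fluor for 30 min; viability was read as fluorescence in the reporter wells.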

Test [4] addresses Peroxisome proliferator-activated receptor gamma (Homo sapiens) (UniProt P37231). The experiment in a line: qHTS assay to identify small molecule agonists of the peroxisome proliferator-activated receptor gamma (PPARg) signaling pathway (AID 743094; active means well fitted activation curve with a large enough effect in the signal ratio in the repeat runs, not every such curve was filed as active; the % refers to the signal ratio). The method in brief: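 GeneBLAzer PPARg UAS-bla HEK293H cells carrying a stably integrated beta-lactamase reporter were pre-incubated 5 h at 37C, then exposed to compounds in DMSO for 17 h at 37C; LiveBLAzer B/G FRET substrate was added for 1 h at room temperature and fluorescence read.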

Test [5] can be described thus: qHTS assay to identify small molecule antagonists of the peroxisome proliferator-activated receptor gamma (PPARg) signaling pathway - cell viability counter screen (AID 743194). Further: nearly all actives have a fitted effect of over 55% in size. The method in brief: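 PPARg-UAS-bla HEK293H cells were plated, rested 5 h at 37 C, then treated with compounds plus rosiglitazone (50 nM final) for 17 h at 37 C; viability was then read by CellTiter-Glo luminescence after 30 min at room temperature.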
A general note: Quantitative high-throughput screening tests each substance at several concentrations.

Test [6] can be described thus: qHTS assay for small molecule agonists of the antioxidant response element (ARE) signaling pathway (AID 743202; active means well fitted activation curve with a large enough effect in the signal ratio in the repeat runs, not every such curve was filed as active; the % refers to the signal ratio). A digest of the protocol: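 Compounds delivered in DMSO to ARE-bla HepG2 cells (2,000 cells/well, pre-incubated 5 h) and left 16 h at 37 C. LiveBLAzer B/G FRET substrate then added for 2 h at RT before fluorescence reading.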
Test [7] is described as follows: qHTS assay for small molecule agonists of the antioxidant response element (ARE) signaling pathway - cell viability counter screen (AID 743203; calls by dose curve; further: nearly all actives have a fitted effect of over 55% in size; further: potency means the concentration at half of the fitted maximal effect). The method in brief: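 CellSensor ARE-bla HepG2 cells, 2,000 per well, rested 5 hrs at 37C/5% CO2, then exposed to compound in DMSO for 16 hrs; viability read as CellTiter-Glo luminescence after 30 min at room temperature, in the reporter wells.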

A short description of test [8]: qHTS assay for small molecule activators of the heat shock response signaling pathway - cell viability counter screen (AID 743209). Further: nearly all actives have a fitted effect of over 50% in size. Further: potency means the concentration at half of the fitted maximal effect. A digest of the protocol: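 CellSensor HSE-bla HeLa cells, plated overnight at 37 C/5% CO2, were exposed to compounds in DMSO for 5 h at 37 C. Viability was then read in the same wells by CellTiter-Glo luminescence after 30 min at room temperature.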

Test [9] in a line: qHTS assay for small molecule activators of the heat shock response signaling pathway (AID 743210; active means well fitted activation curve with a large enough effect in the signal ratio in the repeat runs, with a control signal flat, not every such curve was filed as active; the % refers to the signal ratio;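 further: HeLa cells with beta-lactamase reporter driven by heat shock elements; series mostly up to about 63 µM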). A digest of the protocol:
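Reporter gene assay: HeLa cells stably bearing an HSE-bla construct, compound treatment 5 h at 37 C, LiveBLAzer substrate 2.5 h at RT, fluorescence intensity.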

Values joined by “and” are separate entries in the source; they are usually repeats but may differ in a detail not shown here. Identical values can stand only once. Inconclusive results are not listed. A structure can be active in one record and inactive in another. Active and inactive are the calls of the source. Unless noted, the call rests on the fitted dose curve; in most records, active means well fitted curve in the direction sought with a large enough effect in the repeat runs; inconclusive means weak or mixed curves; inactive means no such curve, though single readings can be large; an effect the other way counts as inactive or inconclusive.

Peroxisome proliferator-activated receptor gamma (Homo sapiens), sequence (P37231 whole entry, looked up): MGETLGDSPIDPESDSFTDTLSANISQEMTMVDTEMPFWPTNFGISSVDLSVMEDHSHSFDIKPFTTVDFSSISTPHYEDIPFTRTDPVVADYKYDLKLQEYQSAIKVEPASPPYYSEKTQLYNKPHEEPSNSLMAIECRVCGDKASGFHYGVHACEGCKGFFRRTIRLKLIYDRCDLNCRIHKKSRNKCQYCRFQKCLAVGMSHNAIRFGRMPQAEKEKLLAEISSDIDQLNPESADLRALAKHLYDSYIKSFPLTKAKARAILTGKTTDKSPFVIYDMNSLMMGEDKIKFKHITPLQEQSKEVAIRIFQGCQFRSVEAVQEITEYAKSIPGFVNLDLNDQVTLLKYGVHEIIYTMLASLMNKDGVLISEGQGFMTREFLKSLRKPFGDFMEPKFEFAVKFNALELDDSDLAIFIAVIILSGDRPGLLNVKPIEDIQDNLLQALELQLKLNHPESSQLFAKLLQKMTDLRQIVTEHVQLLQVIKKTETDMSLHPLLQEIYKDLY
Aryl hydrocarbon receptor (Homo sapiens), sequence (P35869 whole entry, looked up): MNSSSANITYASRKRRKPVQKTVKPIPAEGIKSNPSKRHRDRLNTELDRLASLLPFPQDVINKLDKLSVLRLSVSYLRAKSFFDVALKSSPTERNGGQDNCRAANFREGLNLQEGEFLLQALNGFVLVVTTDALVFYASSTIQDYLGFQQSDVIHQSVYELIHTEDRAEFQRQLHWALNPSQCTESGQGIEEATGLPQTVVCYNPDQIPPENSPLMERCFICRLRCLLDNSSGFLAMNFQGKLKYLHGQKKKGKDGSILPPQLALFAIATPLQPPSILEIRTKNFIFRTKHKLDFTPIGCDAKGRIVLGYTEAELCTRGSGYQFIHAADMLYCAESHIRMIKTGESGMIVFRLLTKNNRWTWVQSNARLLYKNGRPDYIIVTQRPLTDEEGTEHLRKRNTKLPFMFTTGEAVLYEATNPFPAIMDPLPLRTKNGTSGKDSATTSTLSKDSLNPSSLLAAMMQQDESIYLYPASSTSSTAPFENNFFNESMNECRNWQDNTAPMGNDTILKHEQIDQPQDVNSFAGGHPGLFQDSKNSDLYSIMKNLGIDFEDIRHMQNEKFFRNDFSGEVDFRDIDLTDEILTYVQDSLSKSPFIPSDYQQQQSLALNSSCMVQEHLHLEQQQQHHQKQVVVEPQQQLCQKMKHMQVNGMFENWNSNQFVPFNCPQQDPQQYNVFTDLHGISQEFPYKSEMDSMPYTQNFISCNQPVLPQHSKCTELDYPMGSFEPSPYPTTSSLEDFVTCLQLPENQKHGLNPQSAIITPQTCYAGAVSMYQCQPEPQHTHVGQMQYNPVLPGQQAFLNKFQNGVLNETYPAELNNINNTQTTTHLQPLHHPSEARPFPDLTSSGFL

In the case of `CSSc1ccoc1C`, the Potency result in [1], in test [2], in test [3], in test [5], in [6] and in test [7] was “inactive” throughout. Moreover, the Potency entry in test [8] and in test [9] was “inactive” each time. For the same molecule, the outcome in test [4] was inactive.
On to `CC1CCC(C(C)CS)CC1S` (stereo not given), for which the Potency result in test [1], in test [2] and in test [3] was “inactive” each time. The outcome in test [4] was inactive. For the same molecule, the results for the Potency in test [7] and in test [8] were 15.4 µM (active) and 38.9 µM (active), respectively.
Turning to `CCN(Cc1cccc(S(=O)(=O)O)c1)c1ccc(C(=C2C=CC(=[N+](CC)Cc3cccc(S(=O)(=O)O)c3)C=C2)c2ccccc2S(=O)(=O)[O-])cc1`, the Potency in [1] was 13.7 µM (active); in [3], 27.4 µM (active). Further, the Potency entry in test [2], in test [5] and in test [9] was “inactive” in each case. The result in test [4] was inactive.
Turning to `COc1cc(OC)c2ccc(=O)oc2c1`, the Potency entry in [1], in [2], in test [3], in [5], in test [8] and in test [9] was “inactive” each time. Besides, in [4], the molecule was classed as inactive.
On to `Nc1ccc(F)cc1`, for which the Potency entry in test [1], in test [2], in test [3], in test [5], in [6] and in [8] was “inactive” throughout. In addition, the Potency result in test [9] was “inactive”. In test [4], the outcome was inactive.
Consider `CC(C)C1CCC(C(=O)N[C@H](Cc2ccccc2)C(=O)O)CC1` (stereo not given in full), for which the Potency entry in test [1], in test [2], in test [3], in test [5], in test [7] and in test [8] was “inactive” throughout. Further, the Potency entry in test [9] is “inactive”. For the same molecule, in test [4], the call was inactive.
`COc1ccc(-c2cc(C(F)F)nn2-c2ccc(S(N)(=O)=O)cc2)cc1F`: the Potency entry in test [1], in test [2], in [3], in test [5], in [7] and in test [8] was “inactive” throughout. Also, the Potency result in test [9] is “inactive”. Moreover, the outcome in test [4] was inactive.
As to `O=[N+]([O-])C1(Br)COCOC1`, the Potency in [1] was 43.3 µM (active); in test [8] it was 49 µM (active). Further, the Potency result in test [2] and in [3] was “inactive” throughout. For the same molecule, the molecule was classed as inactive in test [4].
As for `COC(C)(C)OC`, the Potency result in test [1], in test [2], in test [3], in test [5], in test [6] and in test [7] was “inactive” each time. For the same molecule, the Potency entry in test [9] is “inactive”. In addition, the call in test [4] was inactive.
`Cc1c[nH]c2ccccc12`: the Potency entry in [1], in [2], in test [3], in test [5], in test [7] and in test [8] was “inactive” throughout. For the same molecule, the molecule was called inactive in test [4].
For the molecule `CC(C)(C)S`, the Potency entry in test [1], in test [2], in test [3], in test [5] and in [7] was “inactive” throughout. The outcome in test [4] was inactive.
Consider `CC(CO)(CO)C(=O)O`, for which the Potency result in test [1], in test [2], in test [3], in [5], in test [6] and in test [9] was “inactive” each time. In addition, the result in test [4] was inactive.
For the molecule `CC[C@H]1OC(=O)[C@H](C)[C@@H](O[C@H]2C[C@@](C)(OC)[C@@H](O)[C@H](C)O2)[C@H](C)[C@@H](O[C@@H]2O[C@H](C)C[C@H](N(C)C)[C@H]2O)[C@](C)(O)C[C@@H](C)CN(C)[C@H](C)[C@@H](O)[C@]1(C)O`, the Potency entry in test [1], in test [2], in test [3], in [5], in [7] and in [8] was “inactive” throughout. Further, the Potency result in test [9] was “inactive”. Moreover, in test [4], the molecule was called inactive.
As to `CC1=C2[C@@H]([C@H](C)CC[C@H]2/C=C(\C)C(=O)O)[C@H](O)C1`, the Potency entry in test [1], in [2], in test [3], in test [5], in test [7] and in [8] was “inactive” each time. Besides, the molecule was called inactive in [4].
Consider `CCCCCCC(CO)CCCC` (stereo not given), for which the Potency entry in [1], in test [2], in test [3], in [6] and in test [8] was “inactive” throughout. The result in test [4] was inactive.
In the case of `O=C(O)CCS`, the Potency entry in [1], in [2], in test [3], in test [5], in test [7] and in [9] was “inactive” throughout. In addition, the outcome in test [4] was inactive.
With `[Cl][Nd]([Cl])[Cl]`, the Potency result in test [1], in test [2], in test [3], in [5], in [7] and in test [8] was “inactive” each time. In [9], the Potency result was “inactive”. In test [4], the outcome was inactive.
`CCCCCc1ccco1`: the Potency result in [1], in test [2], in test [3] and in test [5] was “inactive” each time.
For `c1ccc(CNc2ncnc3c2ncn3C2CCCCO2)cc1` (stereo not given), the Potency result in test [1], in [3], in [5], in test [8] and in test [9] was “inactive” throughout. Also, the Potency in [2] was 8.63 µM (active). Further, the call in test [4] was inactive.
As to `C[C@@H]1[C@H](O)[C@@H](C)/C=C/C=C\C=C\C=C\C=C\C=C\C=C\[C@H](O[C@@H]2O[C@H](C)[C@@H](O)[C@H](N)[C@@H]2O)C[C@@H]2O[C@](O)(C[C@@H](O)C[C@@H](O)[C@H](O)CC[C@@H](O)C[C@@H](O)CC(=O)O[C@H]1C)C[C@H](O)[C@H]2C(=O)O` (stereo in doubt), the Potency entry in test [1] is “inactive and 34.4 µM (active)”. The Potency entry in test [2], in [3], in [5], in test [7], in test [8] and in test [9] was “inactive” in each case. In addition, the result in [4] was inactive.
